Screening data (PubChem)
Most compounds without a hit are left out; they make up all but 18% or so of the library.
TDP1 inh = qHTS Assay for Inhibitors of Tyrosyl-DNA Phosphodiesterase (TDP1); Tyrosyl-DNA phosphodiesterase 1 (Homo sapiens), Q9NUW8; recombinant TDP1, AlphaScreen DNA substrate cleavage; Potency, µM (top dose mostly 130 µM), most hits filed as inhibitors; 350,000 tested, 0.28% active; AID 485290, 2010; also: nearly all actives have a fitted effect of over 40% in size
Target sequence (Q9NUW8 whole entry, looked up): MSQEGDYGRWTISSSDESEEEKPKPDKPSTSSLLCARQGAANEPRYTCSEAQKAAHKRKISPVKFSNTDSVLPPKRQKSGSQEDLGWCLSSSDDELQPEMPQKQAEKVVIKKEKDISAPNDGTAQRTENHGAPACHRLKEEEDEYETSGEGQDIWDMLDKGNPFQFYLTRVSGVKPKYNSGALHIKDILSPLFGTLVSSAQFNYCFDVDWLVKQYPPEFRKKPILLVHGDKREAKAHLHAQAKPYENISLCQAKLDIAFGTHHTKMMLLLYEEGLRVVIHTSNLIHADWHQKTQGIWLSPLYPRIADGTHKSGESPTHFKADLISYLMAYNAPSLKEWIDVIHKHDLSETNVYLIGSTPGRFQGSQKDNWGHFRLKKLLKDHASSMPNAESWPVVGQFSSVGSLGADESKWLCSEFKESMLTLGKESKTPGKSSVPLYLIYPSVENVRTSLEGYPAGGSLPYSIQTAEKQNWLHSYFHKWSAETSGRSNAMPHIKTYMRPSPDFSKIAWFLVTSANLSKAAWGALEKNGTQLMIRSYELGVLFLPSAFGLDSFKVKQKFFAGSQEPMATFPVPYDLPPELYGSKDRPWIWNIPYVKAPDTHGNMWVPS
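Tdp1 1 nM final; 15 min RT w/ cpd; substrate 15 nM, 5 min; beads 10 ug/ml, 10 min; AlphaScreen read. Neg ctrl: no enzyme.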
DT40 TDP1 no CPT = qHTS for Inhibitors of human tyrosyl-DNA phosphodiesterase 1 (TDP1): qHTS in cells in absence of CPT; DT40 Tdp1-/- hTDP1 cells, no CPT, ATP luminescence, 48 h; 420,000 tested, 15% active; Potency, µM (highest dose often 46.2 µM), hits mostly inhibitors; also: nearly all actives have a fitted effect of over 55% in size
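Growth kinetics read by CellTiter-Glo luminescence after ≥48 hr at 37 °C. Cells: DT40 Tdp1-/- stably carrying human TDP1, 400 per well, compound exposure in the absence of CPT (DMSO vehicle).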
HepG2 tox = qHTS for Inhibitors of TGF-b: Cytotox Counterscreen. AID 588856, 2011. Potency, µM (highest dose often 46.1 µM), actives largely listed as cytotoxic. HepG2 CAGA-GFP viability, ATP luminescence, 18 h. 410,000 tested, 0.76% active
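CellTiter-Glo luminescence gave cytotoxicity after 18 hours at 37 degrees C. The cells were HepG2 CAGA-GFP in 1% FBS DMEM, stimulated with 500 pg/mL TGF-beta after compound addition. %Activity was normalised to no-cell wells (complete cell-killing) and DMSO (no toxicity), and curves were fitted and classified.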
TDP1 cell CPT = qHTS for Inhibitors of human tyrosyl-DNA phosphodiesterase 1 (TDP1): qHTS in cells in presence of CPT | chicken DT40 Tdp1-/-;hTDP1 cells + 20 nM CPT, ATP luminescence, 48 h | Potency, µM (top dose mostly 46.2 µM), most hits filed as inhibitors | 420,000 tested, 12% active | AID 686979, 2013; also: nearly all actives have a fitted effect of over 55% in size
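Chicken DT40 Tdp1-/- cells stably complemented with human TDP1 were seeded at 400 cells/well in medium containing 20 nM camptothecin, exposed to pin-transferred compounds, and grown at 37 °C for at least 48 hr. Viability was read as ATP luminescence.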
IL-1B inflam inh = qHTS for Inhibitors of Inflammasome Signaling: IL-1-beta AlphaLISA Primary Screen; activity change, % at 57.5 µM; THP-1 LPS/ATP IL-1B secretion, AlphaLISA, 16 h; stronger effect = lower value; 360,000 tested, 4.7% active; AID 743279, 2014; in the data active = activity change below about -50%; inconclusive = mostly about -30% to -49%
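Secreted IL-1B measured by AlphaLISA bead assay after 16 h compound exposure of THP-1 cells; compounds (final up to 57.5 uM) added 1 h before LPS (250 ng/mL) and ATP (1.25 mM) stimulation; lower signal means less secretion.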
TGFb SMAD3 inh = qHTS for Inhibitors of TGF-b; HepG2 CAGA-GFP TGF-b/SMAD3 reporter, GFP fluorescence, 18 h; TGF-beta stimulated, 500 pg/mL final; Potency, µM (series often up to 46.1 µM), hits mostly inhibitors; 410,000 tested, 1.2% active; AID 588855, 2011; also: nearly all actives have a fitted effect of over 65% in size
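Read-out: total well GFP (ex488/em500-530) summed from mean per-cell fluorescence. Cells: HEPG2 CAGA-GFP, 1% FBS DMEM, 18 h at 37 degrees C with 500 pg/mL final TGF-beta. Unstimulated wells served as the full-inhibition control; stimulated DMSO wells = 0%.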
A number is an active result; – = inactive; ? = inconclusive; · = no result given; [ ] = another dose, or the depositor's remark. Unless noted, calls follow the shape of the dose curve; as a rule, active = well fitted curve in the direction sought with a large enough effect; inconclusive = small, poorly fitted or top-dose-only effect, or another doubt; inactive = no such curve, though single readings can be large; an effect the other way counts as inactive or inconclusive.

SMILES | TDP1 inh | DT40 TDP1 no CPT | HepG2 tox | TDP1 cell CPT | IL-1B inflam inh | TGFb SMAD3 inh
Cc1ccc(C(=O)/C=C/Nc2cccc(O)c2)cc1 | – | ? | – | ? | – | –
COc1cc2c3nnc(-c4ccc(F)cc4)c-3cn(Cc3cccc(C)c3)c2cc1OC | – | 2.59µM | – | 1.84µM | -97.8 | –
CN(CC(=O)Nc1ccc(F)cc1)C(=O)COC(=O)c1cc(S(=O)(=O)N(C)C)ccc1N1CCCC1 | · | – | – | – | – | –
COc1cc(O)c(C(CCN2CCCCC2)c2ccc(N(C)C)cc2)c(OC)c1 (centres undefined) | – | 6.51µM | – | 16.4µM | ? | –
C=CCN1C=C2C(=O)C(C)(OC(=O)c3ccc(OC)cc3)C(=O)C(c3ccco3)=C2C=C1CCCC (centres undefined) | –[12.3 µM] | – | – | 13µM | – | –
Cc1ccc(NC(=O)CN(C)C(=O)COC(=O)/C=C/c2cccs2)cc1 | · | – | – | – | -96.5 | –
Nc1nc2ncc(=O)[nH]c2c(=O)[nH]1 | – | 14.6µM | · | – | · | ·
CCN(CC)c1ccc2cc(-c3nc4sc5c(c4c(=O)[nH]3)CCC(C(C)(C)C)C5)c(=O)oc2c1 (centres undefined) | – | – | – | – | · | –
Cc1ccc(NC(=O)c2cnn3c2NC(=C2CC2)C=C3C(F)F)cc1C | · | ? | – | – | · | –
O=NCc1ccc([N+](=O)[O-])o1 | – | · | · | · | · | ·
CCN1CCCC1CNC(=O)c1cnn(-c2nccc(-c3ccco3)n2)c1C1CC1 (centres undefined) | · | – | · | – | · | ·
Cc1ccc(NC(=O)C2CCCN(S(=O)(=O)c3ccc4[nH]c(=O)ccc4c3)C2)cc1Cl (centres undefined) | – | ? | – | – | · | ?
Cn1c(NCCCN2CCOCC2)nc2c1c(=O)n(Cc1ccc(Cl)cc1Cl)c(=O)n2C | – | ? | – | 23µM | – | –
Cn1c(=O)c2c(nc(Oc3cccc(Br)c3)n2C)n(C)c1=O | – | – | – | – | – | –
O=C(Nc1ccc(C(F)(F)F)cc1[N+](=O)[O-])O[C@H]1[C@H](Cc2ccccc2)NS(=O)(=O)[C@H]2C[C@@H]3C=C[C@]12O3 | – | 16µM | – | 21µM | -50 | ?
O=C(CCCl)N1CCCC2(CCCCC2)C1 | · | – | – | – | – | –
Cc1ccc(C(=O)Nc2nc(-c3ccccc3)c(-c3ccccc3)o2)cc1 | – | 18µM | – | 21µM | – | –
CCOC(=O)C1(CCOc2ccccc2)CCN(Cc2cnc(C)s2)CC1 | · | 21µM | – | ? | – | –
Cc1ccsc1/C=N/n1c(-c2cc(-c3ccccc3)n[nH]2)n[nH]c1=S | – | ? | – | ? | – | ?
COc1ccc(OC)c(NC(=O)C2(C)CCN2Cc2ccc(SC)cc2)c1 (centres undefined) | · | – | – | – | – | –
COc1ccc(/C=N/Nc2nncc3ccccc23)c(OC)c1 | – | ? | – | 26µM | – | –
O=C(NC1CC1)c1ccc(CSCc2ccccc2Cl)o1 | – | ? | – | ? | – | –
Cc1ccc(CNC(=O)C2CCN(c3nn4cc(-c5ccc(F)cc5)nc4s3)CC2)cc1 | – | – | – | – | · | –
CCC1CN(C(=O)N2CCC(C(=O)NCc3cccs3)CC2)c2ccccc2O1 (centres undefined) | – | 21µM | – | 21µM | · | –
C=CC[n+]1c(-c2ccc(Cl)cc2Cl)csc1Nc1ccc(NC(C)=O)cc1 | – | 21µM | 22µM | ? | -80 | ?
SMILES | TDP1 inh | DT40 TDP1 no CPT | HepG2 tox | TDP1 cell CPT | IL-1B inflam inh | TGFb SMAD3 inh
COc1ccc(C(C(=O)NC(C)(C)C)n2c(COc3ccc(C)cc3)nc3ccccc32)cc1 (centres undefined) | · | ? | · | 18µM | – | ·
Cc1nc(SCC(=O)Nc2ccc3c(c2)OCO3)c(C#N)c2c1CCCC2 | – | 18.4µM | – | 20.6µM | – | –
COC(CN1C(=O)C(O)=C(C(C)=O)C1c1ccccn1)OC (centres undefined) | – | – | – | – | – | –
CCO[C@H]1OC(C(=O)NCc2nc3ccccc3[nH]2)=C[C@@H](c2ccc(C(F)(F)F)cc2)[C@@H]1CCCO | – | 16µM | – | ? | ? | ?
CC(=O)C1CCC2C3CCC4=CC(=O)C=CC4(C)C3CCC12C (centres undefined) | · | 12µM | – | 21µM | – | –
Cc1nc2ccc(S(=O)(=O)N(CC(=O)Nc3cccc(F)c3)Cc3ccccc3)cc2s1 | – | ? | – | ? | · | ?
O=[N+]([O-])c1ccc(O)c(-c2ccnc3cc(-c4ccccc4)nn23)c1 | – | ? | – | ? | · | ?
Cc1ccc2cc(NC(=O)C3(C)CCN3C(C)C)ccc2n1 (centres undefined) | · | – | – | – | – | –
COC(=O)c1ccccc1NC(=O)COC(=O)/C=C/c1cccs1 | – | – | – | – | – | –
Cc1ccccc1/C=N/n1c(-c2cc(-c3ccccc3)n[nH]2)n[nH]c1=S | · | 16µM | – | ? | – | –
CC(C)Cn1c(N)c(C(=O)CSc2nc3ncc(Cl)cc3[nH]2)c(=O)n(C)c1=O | –[0.505 µM] | 16µM | – | ? | ? | –
